Activity calls are given as the source filed them. Unless noted, the rule behind the calls is not given here.
Key:
[1] = resazurin metabolic signal in HepG2 cells – cell-based, resazurin fluorescence, 24 h, PK04 Diversity Set, profiling panel (AID 1172); conditions: HepG2 viability, higher = more signal; note: test concentration not given here
[2] = budding yeast growth changes without added modifier – OD600, strain BY4716, 24 h, basal condition, primary screen (AID 1173); conditions: S. cerevisiae BY4716 growth, OD600, 24 h; higher = more signal, called active from +8 up or from −8 down
[3] = viability profiling in MM1S myeloma cells – cell-based, resazurin fluorescence, basal, 24 h, PK04 Diversity Set, profiling panel (AID 1174); conditions: higher = more signal, called active from +8 up or from −8 down;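 note: MM1S multiple myeloma cell line; test concentration not given here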
[4] = target: Dihydroorotate dehydrogenase (quinone), mitochondrial (Plasmodium falciparum (isolate 3D7)) (UniProt Q08210); experiment: inhibition of P. falciparum DHODH – biochemical, C-terminal His tag, absorbance 600 nm, primary screen (AID 1175); conditions: PfDHODH enzyme, DCIP absorbance 600 nm; higher = more signal, called active from +8 up or from −8 down;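 note: recombinant parasite enzyme with a five histidine tag at its C terminus; test concentration not given here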
Sequence of Dihydroorotate dehydrogenase (quinone), mitochondrial (Plasmodium falciparum (isolate 3D7)) (Q08210 whole entry, looked up): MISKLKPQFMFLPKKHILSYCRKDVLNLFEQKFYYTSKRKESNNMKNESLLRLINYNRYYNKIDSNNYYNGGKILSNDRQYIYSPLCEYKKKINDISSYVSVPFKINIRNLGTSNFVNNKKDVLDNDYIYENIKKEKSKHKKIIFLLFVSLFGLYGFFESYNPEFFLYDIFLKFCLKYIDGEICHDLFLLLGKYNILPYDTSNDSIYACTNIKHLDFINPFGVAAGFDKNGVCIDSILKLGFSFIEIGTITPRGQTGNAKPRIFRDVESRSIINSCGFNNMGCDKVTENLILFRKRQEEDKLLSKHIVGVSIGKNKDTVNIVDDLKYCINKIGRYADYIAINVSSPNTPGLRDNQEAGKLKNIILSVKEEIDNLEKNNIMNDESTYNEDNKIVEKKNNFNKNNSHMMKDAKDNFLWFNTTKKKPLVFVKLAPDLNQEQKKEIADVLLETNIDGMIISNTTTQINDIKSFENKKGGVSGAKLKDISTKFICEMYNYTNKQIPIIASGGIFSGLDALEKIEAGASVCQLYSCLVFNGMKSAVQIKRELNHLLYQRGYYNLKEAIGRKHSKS

[5] = inhibition of PAO1 biofilm formation – strain PAO1, LB-PBS medium, absorbance 600 nm, primary screen (AID 1176); note: test concentration not given here; conditions: P. aeruginosa PAO1 growth/biofilm, A600, 12 h; higher = more signal
[6] = growth modulation of vineyard yeast isolate – strain RM11-1a, OD600, basal, 24 h, primary screen (AID 1177);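 note: cultures grown under basal conditions with no added stressor; test concentration not given here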; conditions: S. cerevisiae RM11-1a growth, OD600, 24 h; higher = more signal, called active from +8 up or from −8 down
[7] = growth of efflux-deficient E. coli DRC39 – strain DRC39, OD650, 24 h, E. coli filamentation inducers, primary screen (AID 1178);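 note: growth measured as culture turbidity by optical density at 650 nm; test concentration not given here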; conditions: E. coli DRC39 acrAB, higher = more signal, called active from +8 up or from −8 down
[8] = growth of efflux-deficient E. coli DRC39 – strain DRC39, OD650, 48 h, E. coli filamentation inducers, primary screen (AID 1179);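 note: screen aims at cell division blockers that make cells filament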; conditions: E. coli DRC39 delta-acrAB growth, higher = more signal, called active from +8 up or from −8 down
[9] = viability profiling in RPMI8226 myeloma cells – cell-based, resazurin fluorescence, basal, 24 h, PK04 Diversity Set, profiling panel (AID 1180); conditions: higher = more signal;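 note: RPMI8826 multiple myeloma cell line at 5000 cells per well; test concentration not given here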
[10] = target: E3 ubiquitin-protein ligase XIAP (Homo sapiens) (UniProt P98170); experiment: small molecules binding XIAP protein – biophysical, small-molecule microarray, fluorescence 635 nm, primary screen (AID 1181); conditions: higher = more signal;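 note: score merges 667 nm emission and signal to noise over triplicate slides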
Sequence of E3 ubiquitin-protein ligase XIAP (Homo sapiens) (P98170 whole entry, looked up): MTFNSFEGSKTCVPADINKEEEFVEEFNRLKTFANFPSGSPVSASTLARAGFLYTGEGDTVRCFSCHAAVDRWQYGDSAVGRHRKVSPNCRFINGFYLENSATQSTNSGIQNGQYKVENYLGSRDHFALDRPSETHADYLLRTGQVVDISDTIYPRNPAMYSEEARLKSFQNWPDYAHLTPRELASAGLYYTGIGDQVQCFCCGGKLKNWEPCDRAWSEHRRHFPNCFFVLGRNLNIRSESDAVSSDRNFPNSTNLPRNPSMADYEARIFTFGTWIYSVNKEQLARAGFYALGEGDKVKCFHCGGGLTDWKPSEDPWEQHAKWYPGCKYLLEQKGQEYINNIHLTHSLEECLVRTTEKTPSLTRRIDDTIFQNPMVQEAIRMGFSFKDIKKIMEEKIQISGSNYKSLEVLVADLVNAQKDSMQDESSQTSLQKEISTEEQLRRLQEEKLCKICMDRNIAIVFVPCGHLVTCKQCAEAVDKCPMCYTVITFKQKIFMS

SMILES	z-score [1]	z-score [2]	z-score [3]	composite z-score [4]	z-score [5]	z-score [6]	z-score [7]	z-score [8]	z-score [9]	composite z-score [10]
C=CCN1C(=O)[C@]2(O[C@H](CCn3cc([C@H](O)c4ccccc4)nn3)[C@@H]([Si](C)(C)c3ccc(OC)cc3)[C@@H]2C)c2cc(N3CCC3=O)ccc21	0.0514	0.743 (inactive)	-1.85 (inactive)	1.04 (inactive)	0.0245 (inactive)	2.44 (inactive)	0.518 (inactive)	-0.0117 (inactive)	-1.67	0.0623
CCOC(=O)C[C@H]1[C@H](OC(=O)c2ccccc2-c2ccccc2)[C@@H](NC(=O)CC(C)C)c2cc(OCCCO)ccc2N1C(=O)Cc1ccc(OC)cc1	-0.211	-0.184 (inactive)	0.0683 (inactive)	0.712 (inactive)	-0.165 (inactive)	-0.0992 (inactive)	-0.234 (inactive)	-0.488 (inactive)	0.456	-0.135
CC1CC/C=C\[C@H]2OC34C=CCN(C(C)(C)C)C(=O)[C@H]3N(CCO)C(=O)[C@@H]4C2C(=O)O1 (stereo not given in full)	0.488	-0.68 (inactive)	-0.0542 (inactive)	-0.0848 (inactive)	0.22 (inactive)	-0.546 (inactive)	-0.344 (inactive)	-0.519 (inactive)	-0.138	-0.309
CN1C=C(C(=O)OCCS(C)(=O)=O)C(C(=O)OCCS(C)(=O)=O)=CC(c2ccc(CO)cc2)=CC1C1CC1 (stereo not given)	-0.15	-1.68 (inactive)	-0.83 (inactive)	-0.524 (inactive)	-0.447 (inactive)	0.0635 (inactive)	0.815 (inactive)	0.63 (inactive)	-0.189	-0.359
CCC[C@@H]1C[C@@]1(CCC)[C@@H](NS(=O)(=O)c1cccc2cccnc12)c1ccc(Cl)cc1	-0.0373	1.43 (inactive)	-0.151 (inactive)	0.283 (inactive)	0.908 (inactive)	1.24 (inactive)	-0.251 (inactive)	-0.0357 (inactive)	-0.0909	0.0999
C=CCC(OC(C)=O)[C@@H]1[C@@H](N(Cc2ccc(-c3cccc(C(F)(F)F)c3)o2)C(=O)c2ccc(C)cc2)c2cc(OCCCO)ccc2N1C(=O)Cc1ccc2ccccc2c1 (stereo not given in full)	0.358	-0.219 (inactive)	0.837 (inactive)	-0.802 (inactive)	-0.312 (inactive)	0.476 (inactive)	-0.333 (inactive)	0.409 (inactive)	1.22	-0.0286
CCC[C@@H]1C[C@@]1(CCC)[C@@H](NC(=O)c1ccccc1)c1cccc(Cl)c1	-0.141	1.74 (inactive)	0.208 (inactive)	0.249 (inactive)	-0.195 (inactive)	2.26 (inactive)	-0.557 (inactive)	-0.514 (inactive)	1.09	-0.0326
CC(C)c1ccc(NN2C(C(O)c3ccc(B(O)O)cc3)C=CC3C(=O)N(c4ccccc4)C(=O)C32)cc1 (stereo not given)	-1.18	0.278 (inactive)	-1.2 (inactive)	-0.388 (inactive)	1.12 (inactive)	0.728 (inactive)	-0.329 (inactive)	-0.543 (inactive)	-0.948	-0.119
[N-]=[N+]=Nc1ccccc1[C@H]1OC(c2ccc(OCCCO)cc2)=N[C@@]1(CCS(=O)(=O)c1ccccc1)C(N)=O	-0.183	-1.06 (inactive)	0.952 (inactive)	0.22 (inactive)	0.897 (inactive)	-0.167 (inactive)	0.981 (inactive)	-0.319 (inactive)	0.187	0.291
CC(C)(C)OC(=O)CC[C@]1(C(=O)N2CCOCC2)N=C(c2ccc(OCCCO)cc2)O[C@H]1c1ccccc1N=[N+]=[N-]	0.548	-0.515 (inactive)	-0.095 (inactive)	-0.793 (inactive)	-0.0684 (inactive)	0.207 (inactive)	0.453 (inactive)	0.314 (inactive)	0.187	0.115
CCOC(=O)C[C@H]1[C@H](OC(=O)c2ccc(-c3ccccc3)cc2)[C@@H](NC(=O)Cc2ccc(OC)cc2)c2cc(OCCCO)ccc2N1C(=O)c1ccccc1	-0.616	0.695 (inactive)	-0.113 (inactive)	0.11 (inactive)	-0.252 (inactive)	0.87 (inactive)	0.303 (inactive)	0.339 (inactive)	0.0662	0.15
C[N+](C)(C)CCCCNC(=O)[C@H]1C[C@H]2C(=O)N3CCC[C@H]3C(=O)N2[C@H]1c1cccc(OCCO)c1	-2.49	1.43 (inactive)	-1.12 (inactive)	-30.8 (active)	0.628 (inactive)	0.647 (inactive)	0.66 (inactive)	0.629 (inactive)	-0.951	0.261
C=CCNC(=O)[C@@H]1[C@H]2C(=O)O[C@H](c3ccccc3)[C@H](c3ccccc3)N2[C@H](c2ccccc2OCCO)[C@@]12C(=O)N(C(=O)OCCOC)c1ccccc12	-1.59	1.86 (inactive)	-1.12 (inactive)	0.693 (inactive)	2.26 (inactive)	3.27 (inactive)	0.0191 (inactive)	-0.476 (inactive)	-1.65	-0.0559
COc1cc2c(cc1OC)CN(C(=O)[C@H]1[C@@H]3C(=O)O[C@@H](c4ccccc4)[C@@H](c4ccccc4)N3[C@@H](c3ccc(O)cc3)[C@]13C(=O)Nc1ccc(C#CCCO)cc13)CC2	-0.29	0.966 (inactive)	0.577 (inactive)	0.857 (inactive)	0.393 (inactive)	1.16 (inactive)	0.0945 (inactive)	-0.712 (inactive)	0.756	-0.249
CCc1cccc(NC(=O)O[C@H]2[C@H](OC(=O)Nc3ccccc3-c3ccccc3)[C@@H](OC(=O)Nc3ccccc3-c3ccccc3)[C@@H](OC)O[C@@H]2CO)c1	-4.43	0.972 (inactive)	-4.83 (inactive)	0.153 (inactive)	0.0279 (inactive)	0.924 (inactive)	-1.04 (inactive)	-0.361 (inactive)	-5.09	0.19
COCC(=C=CC[C@@H](O)c1cccc(OCCO)c1)C[C@@H](O)c1ccccn1	0.353	-0.449 (inactive)	0.423 (inactive)	-1.61 (inactive)	-0.353 (inactive)	0.0156 (inactive)	0.947 (inactive)	0.604 (inactive)	0.973	0.0471
[N-]=[N+]=NCc1ccccc1C[C@]1(C(N)=O)COC(c2ccc(OCCCO)cc2)=N1	0.252	-1.66 (inactive)	0.424 (inactive)	-0.0854 (inactive)	0.466 (inactive)	-1.37 (inactive)	1.23 (inactive)	1.87 (inactive)	0.399	0.144
COCCOC(=O)N1C(=O)[C@@]2(c3ccccc31)[C@H](C(=O)N1CCc3cc(OC)c(OC)cc3C1)[C@H]1C(=O)O[C@H](c3ccccc3)[C@H](c3ccccc3)N1[C@@H]2c1ccc(OCCO)cc1	-0.484	1.26 (inactive)	-0.13 (inactive)	-0.76 (inactive)	2.41 (inactive)	2.61 (inactive)	-0.259 (inactive)	0.144 (inactive)	0.549	-0.0405
COc1cc(COC(C)=O)ccc1OC(C)=O	0.858	-0.715 (inactive)	0.101 (inactive)	-0.942 (inactive)	0.317 (inactive)	-1.35 (inactive)	1.17 (inactive)	0.871 (inactive)	0.614	-0.269
O=C1[C@@]23C=C(Br)[C@H](C[C@@H]2CCOC3)[C@@]12CO2	0.165	-1.85 (inactive)	0.0335 (inactive)	-0.0887 (inactive)	0.261 (inactive)	-0.0503 (inactive)	0.297 (inactive)	0.319 (inactive)	0.428	0.188
CCCC=C(CCC)[C@@H](NC(=O)c1cccs1)c1ccc(C(F)(F)F)cc1	0.74	0.872 (inactive)	0.116 (inactive)	-4.81 (inactive)	1.69 (inactive)	0.196 (inactive)	0.224 (inactive)	-0.262 (inactive)	0.455	0.309
COc1cc2c(cc1OC)CN(C(=O)[C@H]1[C@@H]3C(=O)O[C@@H](c4ccccc4)[C@@H](c4ccccc4)N3[C@@H](c3ccc(O)cc3)[C@]13C(=O)Nc1ccccc13)CC2	-0.102	0.744 (inactive)	-0.426 (inactive)	0.806 (inactive)	1.67 (inactive)	1.07 (inactive)	0.188 (inactive)	-0.144 (inactive)	0.0788	0.188
COC(=O)[C@@]1(Cc2ccc(F)cc2)[C@H]2c3cc(C(=O)N4CCCC4)n(CCCNc4ncc(C(F)(F)F)cc4Cl)c3C[C@H]2CN1C(=O)c1ccccc1	-0.461	2.05 (inactive)	-2.38 (inactive)	0.308 (inactive)	1.03 (inactive)	1.65 (inactive)	-0.645 (inactive)	-0.681 (inactive)	-2.34	0.426

— PubChem BioAssay
